From PubChem BioAssay AID1445 (SRMLSC, 2008) come the findings set out here.

Out of some 220,000 compounds screened, about 910 (0.41%) were called active. This excerpt belongs to a sample that is enriched for actives. Potency and affinity values are given separately. Values without a mark were called inactive.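 How the source made its calls: active means primary inhibition above the hit cutoff, then over 50% inhibition at one or more dose response concentrations (cut at about 23% in these data, passing the limit was not always enough); inconclusive means conflicting primary data, or primary hits not chosen for dose response; inactive means low primary inhibition, or under 50% at every dose.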 Where a SMILES comes first, the peptide text is derived from it. The star is where a group is joined. Boc = CC(C)(C)OC(=O)*

In the assay the target is Aminopeptidase N (Plasmodium falciparum (isolate 3D7)) (UniProt O96935). As to the kind of experiment: P. falciparum M1AAP inhibitors, biochemical, fluorogenic H-Leu-NHMec substrate, 1536-well (AID 1445).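 Further: plate controls were DMSO full reaction for no effect and no enzyme background for full effect.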 To be noted: recombinant M1AAP, H-Leu-NHMec fluorogenic kinetic assay; at 30 µM, hits give high values unless noted.
Chain of Aminopeptidase N (Plasmodium falciparum (isolate 3D7)) (O96935 whole entry, looked up): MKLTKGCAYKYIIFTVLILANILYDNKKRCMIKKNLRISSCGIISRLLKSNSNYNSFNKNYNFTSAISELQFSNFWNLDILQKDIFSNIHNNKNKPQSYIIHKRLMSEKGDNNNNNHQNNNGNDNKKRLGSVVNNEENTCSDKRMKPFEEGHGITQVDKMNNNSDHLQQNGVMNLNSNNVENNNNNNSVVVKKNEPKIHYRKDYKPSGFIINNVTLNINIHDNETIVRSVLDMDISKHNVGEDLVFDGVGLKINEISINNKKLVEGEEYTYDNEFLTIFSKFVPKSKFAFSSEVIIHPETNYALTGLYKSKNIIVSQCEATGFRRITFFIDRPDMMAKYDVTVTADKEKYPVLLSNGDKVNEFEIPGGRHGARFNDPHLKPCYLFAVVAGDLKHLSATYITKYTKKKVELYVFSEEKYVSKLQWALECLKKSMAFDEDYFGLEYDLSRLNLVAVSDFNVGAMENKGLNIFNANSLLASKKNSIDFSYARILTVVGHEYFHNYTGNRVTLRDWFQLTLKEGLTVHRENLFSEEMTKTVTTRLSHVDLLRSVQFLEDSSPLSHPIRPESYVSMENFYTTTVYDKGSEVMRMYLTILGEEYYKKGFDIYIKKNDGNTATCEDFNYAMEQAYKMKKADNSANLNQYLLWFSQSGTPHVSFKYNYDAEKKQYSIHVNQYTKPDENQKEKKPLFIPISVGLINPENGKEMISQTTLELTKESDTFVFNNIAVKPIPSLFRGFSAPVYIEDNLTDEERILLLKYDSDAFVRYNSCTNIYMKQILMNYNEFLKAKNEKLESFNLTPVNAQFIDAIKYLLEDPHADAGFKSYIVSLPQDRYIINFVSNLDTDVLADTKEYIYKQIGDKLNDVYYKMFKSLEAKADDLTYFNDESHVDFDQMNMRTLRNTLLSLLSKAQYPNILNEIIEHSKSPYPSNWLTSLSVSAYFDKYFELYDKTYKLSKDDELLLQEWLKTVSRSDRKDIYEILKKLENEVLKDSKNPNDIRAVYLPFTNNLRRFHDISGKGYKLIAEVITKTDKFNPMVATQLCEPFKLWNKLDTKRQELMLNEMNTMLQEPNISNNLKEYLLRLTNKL
A word on the inhibition: it is the relative decrease from the control value, in per cent. On to `CC1=CN2C(=N)/C(=C/c3ccco3)C(=O)N=C2S1`, for which the inhibition is 11%.

Regarding `Cc1cc(-c2nc3c4c5c(sc4[nH]c(=O)n3n2)CCC5)c(C)o1`, the inhibition was 27.1% (active).

For the molecule `CCCN1C(=O)/C(=C/c2ccco2)SC1=Nc1ccc(OC)cc1`, the inhibition was 8.83%.

On to `Cc1ccc(OCC(=O)NNC(=O)C(=O)NC(C)(C)C)cc1`, for which the inhibition was 13.2%.

Regarding `Nc1ccc2c(c1)nc(Cc1ccccc1)n2CCO`, the inhibition is 9.11%.

As for `O=C(NN1C(=O)c2cc(Br)ccc2NC1c1cc(Br)cc(Br)c1O)c1ccncc1` (stereo not given), the inhibition is 15.9%.

As to `COc1ccc(/C=C2\SC(=O)N(CCC(=O)Nc3ccccc3)C2=O)cc1OC`, the inhibition was 7.25%.

On to `C=C(C)COc1ccc2c(C)c(CC(=O)OC)c(=O)oc2c1C`, for which the inhibition was 13.3%.

In the case of `Cc1nc(SCc2ccccc2C)n[nH]1`, the inhibition was -7.66%.

For `O=C(O)c1ccc(/C=N/NC(=O)c2cc(-c3ccc4c5c(cccc35)CC4)n[nH]2)cc1`, the inhibition was 13.5%.

Turning to `Cc1ccc(NS(=O)(=O)Cc2ccccc2)nc1`, the inhibition was 5.38%.

For `CCCn1c(SCC(=O)Nc2cccc(S(=O)(=O)N(C)C)c2)nc2ccccc2c1=O`, the inhibition is 6.03%.

As to `O=C(O)c1ccc(Nc2nc(-c3cccnc3)nc3ccccc23)cc1`, the inhibition is 10.8%.

In the case of `CC1(C)Oc2ccc3ccc(=O)oc3c2/C(=C/N)C1=O`, the inhibition was 8.41%.

Turning to `CCCCCOC(=O)C1C2C=CC3(CN(c4ccccc4C)C(=O)C13)O2` (stereo not given), the inhibition is 5.27%.

As to `Cc1ccc(CN2C3CCCC2CC(NC(=O)c2ccc(C)cc2)C3)cc1` (stereo not given), the inhibition is -1.65%.

With `Nc1cc(-c2ccccc2)nn1Cc1ccc(Cl)cc1`, the inhibition is 25.7% (active).

For the molecule `Cc1ccc(-c2[nH]ncc2/C=C(\C#N)C(=O)NC2CCCCC2)cc1`, the inhibition is 24.9% (active).

Turning to `CCOc1ccc2ncc(S(=O)(=O)c3ccccc3)c(N3CCN(c4ccc(OC)cc4)CC3)c2c1`, the inhibition was 3.98%.

Consider `CC(=O)NS(=O)(=O)c1ccc(NC(=O)c2ccc3c(c2)C(=O)N(CCC(C)C)C3=O)cc1`, for which the inhibition is 9.98%.

For the molecule `COC(=O)c1cc(C(=O)NCCN2C(=O)S/C(=C\c3cccs3)C2=O)cc([N+](=O)[O-])c1`, the inhibition is 9.47%.

`O=C(Cc1sc(Nc2ccccc2)nc1-c1ccccc1)NCc1ccccc1`: the inhibition is 7.32%.

Take `CCCc1cc(=O)oc2c(CN3CCOCC3)c(O)ccc12`: the inhibition was 21.8%.

As to `CCOC(=O)CCCCC(=O)c1[nH]c(=O)[nH]c1CSc1nc(-c2ccccc2)c(C#N)c(=O)[nH]1`, the inhibition was 23.6% (active).

For the molecule `CC(C)(C)NC(=O)Cn1nnc(-c2ccc(S(C)(=O)=O)cc2)n1`, the inhibition was 9.97%.

Consider `CCOC(=O)COc1ccc(Br)cc1C1NC(=O)NC(C)=C1C(=O)NCc1ccccc1` (stereo not given), for which the inhibition is -5.37%.

As to `O=C(Nc1cccc(F)c1)c1cc(S(=O)(=O)N2CCOCC2)cs1`, the inhibition is 9%.

For `COc1ccc(C=O)cc1CSc1nnc(COc2cccc3cccnc23)o1`, the inhibition was 3.48%.

For `O=C1c2ccccc2C(=O)N1Cc1ccco1`, the inhibition is 3.2%.

For `CC1CCCCN1C(=O)c1cc(-c2ccc(Cl)c(Cl)c2)on1` (stereo not given), the inhibition was -16.2%.

Regarding `COC(=O)c1noc(C)c1-c1ccnn1C(=O)c1ccc(C)cc1`, the inhibition was 5.18%.

With `COc1ccc2nc(SCc3ccccc3C)nc(C)c2c1`, the inhibition was 2.23%.

In the case of `COC(=O)C(Cc1ccccc1)NC(=O)C(CC(C)C)NC(=O)OC(C)(C)C` (stereo not drawn) (Boc-Leu-Phe-OMe; configuration not given here), the inhibition is -2.73%.

Consider `C=CCn1c(=O)/c(=C/c2ccc(F)cc2)s/c1=C(\C#N)c1nnc2n1CCCCC2`, for which the inhibition is 20.7%.

As to `CCOc1ccc(C2CC(=O)NC3=C2C(=O)CCC3)cc1Cl` (stereo not given), the inhibition is 1.99%.

On to `CCOC(=O)CN(C(=O)CNC(=O)c1ccco1)C(C(=O)NC1CCCCC1)c1cccs1` (stereo not given), for which the inhibition is 2.4%.

In the case of `Cc1cc(N2CCCC2)c(C)cc1C=O`, the inhibition is 17.1%.

On to `CC(=O)Nc1cccc(/C(C)=N/NC(=O)c2cc(-c3ccncc3)nc3ccccc23)c1`, for which the inhibition was 10.5%.

For the molecule `CN(C(=O)c1cnc2n(c1=O)CCS2)C1CCCCC1`, the inhibition is 7.72%.

In the case of `Cc1cccc(CSc2ncccc2C(=O)O)c1`, the inhibition is 2.89%.

In the case of `CC[C@@H]1CC=C[C@H]2[C@H]1C(=O)N(Cc1ccccc1)[C@H]2c1ccc(OC)c(Cl)c1`, the inhibition was 4.5%.

With `OCCNCCOc1ccccc1F`, the inhibition was 7.92%.

As for `COc1ccc(C(=O)/C=C/Nc2cccc(O)c2)cc1`, the inhibition was -6.48%.

Regarding `O=C(Cn1cc(C(F)(F)F)cc(Cl)c1=O)Nc1cc(S(=O)(=O)N2CCOCC2)ccc1Cl`, the inhibition is 7.22%.

As for `COc1ccc(/C=C2\CCCC3C2=NN(C(=O)COC(=O)CNC(=O)c2ccccc2)C3c2ccc(OC)cc2)cc1` (stereo not given), the inhibition was 2.31%.

For the molecule `O=C(CCCN1C(=O)/C(=C\c2ccco2)SC1=S)Nc1ccc2ccccc2c1`, the inhibition is 11.9%.

For `C=CCn1c(SCC(=O)C23CC4CC(CC(C4)C2)C3)nc(O)cc1=O`, the inhibition is 5.12%.

For `Cc1cc(Cl)n2c(nc3ccccc32)c1C#N`, the inhibition was -0.99%.

In the case of `CCOC(=O)C1=C(C)N(c2ccc(OC)cc2)C(=O)/C1=C\c1ccc(O)c(OCC)c1`, the inhibition is 4.43%.

As for `C/C(=N/NC(=O)CCc1c(C)n[nH]c1C)c1cccc([N+](=O)[O-])c1`, the inhibition is 0.36%.

In the case of `COc1ccc(-c2[nH]c(-c3ccc(C)cc3)nc2SCC(=O)NC2CCCC2)cc1`, the inhibition was 1.57%.

As for `COC(=O)c1c[nH]n2c(=O)c(Cl)c(C)nc12`, the inhibition was 0.19%.

For the molecule `O=C(c1ccco1)N1CCN(C(c2ccccc2Cl)c2nnnn2Cc2ccco2)CC1` (stereo not given), the inhibition was 2.33%.

Turning to `COc1cccc(/C=C(\CC(=O)O)c2nc3ccccc3s2)c1`, the inhibition is 11.8%.

As for `COc1ccccc1NC1=NC(C)(C)N=C(N)N1`, the inhibition is 0.34%.

Take `CCOc1cccc2cc(C(=O)Nc3ccccc3-c3ccccc3)c(=O)oc12`: the inhibition is 1.66%.

As for `CCN(C1=NS(=O)(=O)c2ccccc21)N(CC)S(=O)(=O)c1ccc(C)cc1`, the inhibition was -4.7%.

With `CCOc1ccccc1-n1c(SCC(=O)N(C(C)C)C(C)C)nnc1-c1cccnc1`, the inhibition was 5.81%.

For the molecule `COc1cccc(-n2c(SCC(=O)NC3CCCCC3)nc3n[nH]c(C)c3c2=N)c1`, the inhibition was 57.3% (active).

As to `CNC(=O)c1cc2c(ccc3ccccc32)o1`, the inhibition was 3.24%.
